Results: PubChem BioAssay AID1159580 (chemical genetic matrix, 2015)
Hit rate of the full screen: of about 5,500 compounds, about 2,000 (36%) were called active. Another 18% or so got no clear call; they are omitted. Rule as the data show it: active = normalized growth mostly below about 0.91 (no sharp cut-off); inconclusive = no clear call, values can overlap the other calls; inactive = mostly above about 0.92. The list shows a part of the results.

Experiment: chemical genetic growth profiling, strain panel (AID 1159580);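 also: tested at 20 µM; growth read once vehicle control cultures reached saturation at 30 °C; 1 = growth at the plate median or of vehicle wells; lower values mean less growth of the strain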
Conditions: growth OD

Measured: normalized growth

Nc1ncnc2c1ncn2[C@@H]1O[C@H](CO)[C@@H](O)[C@@H]1O
inactive: S. cerevisiae deletion strains, locus YJR075W, strain HOC1, stronger effect = lower value 1.02 | S. cerevisiae deletion strains, locus YKL009W, strain mrt4, stronger effect = lower value 1.08 | S. cerevisiae deletion strains, locus YKL068W, stronger effect = lower value 1.01 | S. cerevisiae deletion strains, locus YKL085W, strain MDH1 (second series), stronger effect = lower value 1 | S. cerevisiae deletion strains, locus YKL085W, strain MDH1, stronger effect = lower value 1 | S. cerevisiae deletion strains, locus YKL160W, strain elf1, stronger effect = lower value 1 | S. cerevisiae deletion strains, locus YKL190W, strain CNB1, stronger effect = lower value 0.996 | S. cerevisiae deletion strains, locus YKR001C, strain vps1, stronger effect = lower value 1.04 | S. cerevisiae deletion strains, locus YKR026C, strain gcn3, stronger effect = lower value 1.01 | S. cerevisiae deletion strains, locus YKR091W, strain srl3, stronger effect = lower value 1.01 | S. cerevisiae deletion strains, locus YLL001W, strain dnm1, stronger effect = lower value 1.02 | S. cerevisiae deletion strains, locus YLL026W, stronger effect = lower value 1 | S. cerevisiae deletion strains, locus YLL041C, strain sdh2, stronger effect = lower value 1.01 | S. cerevisiae deletion strains, locus YLR027C, strain aat2, stronger effect = lower value 1.01 | S. cerevisiae deletion strains, locus YLR039C, strain RIC1, stronger effect = lower value 1.02 | S. cerevisiae deletion strains, locus YLR058C, strain SHM2, stronger effect = lower value 1.01 | S. cerevisiae deletion strains, locus YLR102C, strain apc9, stronger effect = lower value 1.02 | S. cerevisiae deletion strains, locus YLR113W, strain HOG1, stronger effect = lower value 1 | S. cerevisiae deletion strains, locus YLR221C, strain rsa3, stronger effect = lower value 1.01 | S. cerevisiae deletion strains, locus YLR258W, strain gsy2, stronger effect = lower value 1.01 | S. cerevisiae deletion strains, locus YLR262C, strain YPT6 (second series), stronger effect = lower value 1.03 | S. cerevisiae deletion strains, locus YLR262C, strain YPT6, stronger effect = lower value 1.03 | S. cerevisiae deletion strains, locus YLR268W, strain sec22, stronger effect = lower value 1.04 | S. cerevisiae deletion strains, locus YLR320W, strain mms22, stronger effect = lower value 1 | S. cerevisiae deletion strains, locus YLR330W, strain CHS5, stronger effect = lower value 1.01 | S. cerevisiae deletion strains, locus YLR342W, strain FKS1 (second series), stronger effect = lower value 0.989 | S. cerevisiae deletion strains, locus YLR342W, strain FKS1, stronger effect = lower value 1.01 | S. cerevisiae deletion strains, locus YLR357W, strain rsc2, stronger effect = lower value 1.04 | S. cerevisiae deletion strains, locus YLR370C, strain arc18, stronger effect = lower value 1.02 | S. cerevisiae deletion strains, locus YLR371W, strain rom2, stronger effect = lower value 1.02 | S. cerevisiae deletion strains, locus YLR384C, strain iki3, stronger effect = lower value 1.01 | S. cerevisiae deletion strains, locus YLR418C, strain cdc73, stronger effect = lower value 1.05 | S. cerevisiae deletion strains, locus YML016C, strain PPZ1, stronger effect = lower value 1.01 | S. cerevisiae deletion strains, locus YML032C, strain rad52, stronger effect = lower value 1.03 | S. cerevisiae deletion strains, locus YML120C, strain ndi1, stronger effect = lower value 1.01 | S. cerevisiae deletion strains, locus YML124C, strain tub3, stronger effect = lower value 1.03 | S. cerevisiae deletion strains, locus YMR058W, strain fet3, stronger effect = lower value 1.02 | S. cerevisiae deletion strains, locus YMR078C, strain ctf18, stronger effect = lower value 1.03 | S. cerevisiae deletion strains, locus YMR125W, strain sto1, stronger effect = lower value 1.01 | S. cerevisiae deletion strains, locus YMR129W, stronger effect = lower value 1.01 | S. cerevisiae deletion strains, locus YMR205C, strain PFK2, stronger effect = lower value 1.03 | S. cerevisiae deletion strains, locus YMR223W, strain ubp8, stronger effect = lower value 1.03 | S. cerevisiae deletion strains, locus YMR231W, strain pep5, stronger effect = lower value 1.01 | S. cerevisiae deletion strains, locus YMR263W, strain SAP30, stronger effect = lower value 1.01 | S. cerevisiae deletion strains, locus YMR307W, strain GAS1, stronger effect = lower value 1.01 | S. cerevisiae deletion strains, locus YNL067W, strain RPL9B, stronger effect = lower value 1.01 | S. cerevisiae deletion strains, locus YNL071W, strain lat1, stronger effect = lower value 1.02 | S. cerevisiae deletion strains, locus YNL128W, strain TEP1, stronger effect = lower value 1.02 | S. cerevisiae deletion strains, locus YNL153C, strain GIM3, stronger effect = lower value 1.01 | S. cerevisiae deletion strains, locus YNL183C, strain NPR1, stronger effect = lower value 0.952 | S. cerevisiae deletion strains, locus YNL209W, strain ssb2, stronger effect = lower value 1.01 | S. cerevisiae deletion strains, locus YNL233W, strain BNI4, stronger effect = lower value 1.02 | S. cerevisiae deletion strains, locus YNL248C, strain rpa49, stronger effect = lower value 1.01 | S. cerevisiae deletion strains, locus YNL250W, strain rad50, stronger effect = lower value 1.03 | S. cerevisiae deletion strains, locus YNL271C, strain bni1, stronger effect = lower value 1.03 | S. cerevisiae deletion strains, locus YNL298W, strain CLA4, stronger effect = lower value 1.02 | S. cerevisiae deletion strains, locus YNL307C, strain MCK1, stronger effect = lower value 1.03 | S. cerevisiae deletion strains, locus YNL322C, strain KRE1 (second series), stronger effect = lower value 1.02 | S. cerevisiae deletion strains, locus YNL322C, strain KRE1, stronger effect = lower value 1.01 | S. cerevisiae deletion strains, locus YNR049C, strain mso1, stronger effect = lower value 1.02 | S. cerevisiae deletion strains, locus YNR052C, strain pop2, stronger effect = lower value 1.03 | S. cerevisiae deletion strains, locus YOL006C, strain TOP1, stronger effect = lower value 1.06 | S. cerevisiae deletion strains, locus YOL012C, strain htz1 1.2 | S. cerevisiae deletion strains, locus YOL147C, strain pex11, stronger effect = lower value 1.03 | S. cerevisiae deletion strains, locus YOR001W, strain rrp6, stronger effect = lower value 1.02 | S. cerevisiae deletion strains, locus YOR061W, strain CKA2, stronger effect = lower value 1.02 | S. cerevisiae deletion strains, locus YOR069W, strain VPS5, stronger effect = lower value 1 | S. cerevisiae deletion strains, locus YOR070C, strain gyp1, stronger effect = lower value 1.02 | S. cerevisiae deletion strains, locus YOR080W, strain dia2, stronger effect = lower value 1 | S. cerevisiae deletion strains, locus YOR083W, strain WHI5, stronger effect = lower value 1.01 | S. cerevisiae deletion strains, locus YOR106W, strain vam3, stronger effect = lower value 1.01 | S. cerevisiae deletion strains, locus YOR136W, strain idh2, stronger effect = lower value 1.03 | S. cerevisiae deletion strains, locus YOR144C, strain elg1, stronger effect = lower value 1.03 | S. cerevisiae deletion strains, locus YOR184W, strain ser1, stronger effect = lower value 1.05 | S. cerevisiae deletion strains, locus YOR231W, strain MKK1, stronger effect = lower value 0.981 | S. cerevisiae deletion strains, locus YOR265W, strain rbl2, stronger effect = lower value 1 | S. cerevisiae deletion strains, locus YOR270C, strain vph1, stronger effect = lower value 1.06 | S. cerevisiae deletion strains, locus YOR290C, strain snf2, stronger effect = lower value 1.03 | S. cerevisiae deletion strains, locus YOR316C, strain cot1, stronger effect = lower value 1.03 | S. cerevisiae deletion strains, locus YPL051W, strain arl3, stronger effect = lower value 1.01 | S. cerevisiae deletion strains, locus YPL055C, strain LGE1, stronger effect = lower value 1.04 | S. cerevisiae deletion strains, locus YPL078C, strain atp4, stronger effect = lower value 1.02 | S. cerevisiae deletion strains, locus YPL106C, strain sse1, stronger effect = lower value 1.02 | S. cerevisiae deletion strains, locus YPL240C, strain hsp82, stronger effect = lower value 1.03 | S. cerevisiae deletion strains, locus YPL241C, strain CIN2, stronger effect = lower value 1 | S. cerevisiae deletion strains, locus YPL256C, strain CLN2, stronger effect = lower value 0.963 | S. cerevisiae deletion strains, locus YPR119W, strain clb2, stronger effect = lower value 1.03 | S. cerevisiae deletion strains, locus YPR141C, strain kar3, stronger effect = lower value 1.03 | S. cerevisiae deletion strains, locus YPR163C, strain tif3, stronger effect = lower value 1.04 | S. cerevisiae deletion strains, locus YPR167C, strain met16, stronger effect = lower value 1.03 | S. cerevisiae deletion strains, strain wtn01, stronger effect = lower value 1.02 | S. cerevisiae strains, strain wild type, stronger effect = lower value 1.01
